Results from PubChem BioAssay AID588832 (Broad Institute, 2011).
Screen size: about 8,000 compounds; fewer than 10 were called active. Only a sample is shown. Unmarked numbers belong to inactive results. The rule behind the calls is not given here.

System: hedgehog, isoform A (Drosophila melanogaster)
Assay: Drosophila hedgehog isoform A inhibitors, primary screen, biochemical, plate reader, single concentration (AID 588832);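 note: 0% = neutral control wells and 100% = positive control wells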
Conditions: Biochemical plate reader assay, at 30.3 µM, hits give high values

| Compound | inhibition |
| --- | --- |
| O=C(COc1ccc2c(c1)oc(=O)c1ccccc12)N[C@@H](Cc1ccccc1)C(=O)O | 0% |
| CCc1nn(CC(=O)N2CCN(C)CC2)c(=O)c2cccn12 | 5.06% |
| CCOc1ccc(C2C(C(=O)Nc3ccc(F)cc3)=C(C)Nc3nc(CCCO)nn32)cc1 (centres undefined) | 10% |
| COc1ccc(NC(=O)NCCCN2CCN(c3cc(C)ccc3C)CC2)cc1 | 3.64% |
| CCOC(=O)N1CCN(C(=O)c2ccc3c(c2)N(Cc2ccc(F)cc2)CCS3)CC1 | 3.51% |
| Cc1cccc(NC(=O)CSc2nc3ccccc3nc2N2CC(C)OC(C)C2)c1 (centres undefined) | 3.85% |
| Cc1ccc(C)c(N2CCN(C(=O)c3cc(S(=O)(=O)N4CCOCC4)cn3C)CC2)c1 | 8.45% |
| O=C1C=CC2=C3c4cc(O)c(O)cc4CC3(O)COC2=C1O (centres undefined) | 70.4% (active) |
| CC(C)(C)C(=O)NCCc1nc2ccccc2n1CC(=O)c1ccc(Cl)cc1 | 0% |
| Nc1nc2n(n1)C(c1cccc(Br)c1)CC(c1ccc(F)cc1)N2 (centres undefined) | 23.4% |
| O=C(C1COc2ccccc2O1)N1CCn2c(nc3ccccc32)C1 (centres undefined) | 4.17% |
| Cc1ccc(C)c(NC(=O)CSc2nc3ccccc3nc2N2CCOCC2)c1 | 9.55% |
| O=C(Nc1ccccc1Cl)c1ccc2c(c1)N(Cc1ccc(F)cc1)C(=O)CS2=O (centres undefined) | 15% |
| Cc1ccc(-c2nc(CS(=O)CC(=O)NCCCN3CC(C)CC(C)C3)c(C)o2)cc1 (centres undefined) | 3.85% |
| COc1ccc(Cc2nc(-c3ccc(Br)o3)no2)cc1OC | 33.3% |
| Cc1cc(NS(=O)(=O)c2ccc(NC(=O)c3cnc4scc(C)n4c3=O)cc2)nc(C)n1 | 6.2% |
| COc1ccccc1C1C(C(N)=O)=C(C)Nc2nc(-c3ccc(Cl)cc3)nn21 (centres undefined) | 19.2% |
| CCOC(=O)N1CCc2c(sc(NC(=O)c3ccc(S(=O)(=O)N4CCCC4)cc3)c2C#N)C1 | 0% |
| CCOCCn1c(SCc2ccc(F)cc2)nc2c1c(=O)[nH]c(=O)n2C | -3.67% |
| COc1ccc(-c2cc(=O)oc3cc(OC(C)C(=O)NCc4ccccn4)ccc23)cc1 (centres undefined) | 7.02% |

| Compound | inhibition |
| --- | --- |
| C=CCn1cc(C(=O)NCCCOC)c(=O)c2cc(S(=O)(=O)N3CCC(C)CC3)ccc21 | 25% |
| O=C(Nc1ccc(F)cc1F)C1CCN(c2ncnc3c2sc2cccc(F)c23)CC1 | 7.02% |
| CC(=O)c1ccc(NC(=O)CCS(=O)(=O)c2ccc3c(c2)n(C)c(=O)c(=O)n3C)cc1 | 1.81% |
| Cc1c(C)c2c(OCC(=O)N[C@@H](Cc3ccccc3)C(=O)O)cc3c(c2oc1=O)CCC(C)(C)O3 | -1.79% |
| COc1cc(OC)c(NS(=O)(=O)c2coc(C(N)=O)c2)cc1Cl | 25% |
| COCCn1c(SCC(=O)N2CCCc3ccccc32)nc2c(c1=O)SC(C)C2 (centres undefined) | 5.36% |
| COC(=O)CN1C(=O)COc2ccc(Cl)cc21 | 16.7% |
| O=C(NCc1cn2ccsc2n1)c1c(F)cccc1Cl | 5.46% |
| Cc1cc(NC(=O)c2noc3c2CCc2ccccc2-3)n(-c2ccccc2)n1 | 3.64% |
| CCOc1ccc(NC(c2ccccn2)c2oc(CO)cc(=O)c2O)cc1 (centres undefined) | 1.85% |
| COc1ccc(NC(=O)c2cc(S(=O)(=O)N3CCc4ccccc43)cn2C)cc1 | -3.51% |
| COc1ccc(S(=O)(=O)NCc2ccc3c(c2)cc(C)n3C)cc1 | 62.3% (active) |
| Cc1cc(C)n2nc(S(=O)(=O)N(C)c3ccccc3)nc2n1 | 6.52% |
| CN(C)C(=O)c1nnc(Cc2ccc(Cl)cc2)o1 | 12.9% |
| O=c1c(Cc2ccccc2O)c(O)nc2n1CCCS2 | 3.39% |
| CCN(Cc1ccccc1)S(=O)(=O)c1cc(C(=O)OC)n(C)c1 | 6.72% |
| CCCCC(NC(C)=O)c1nc2ccccc2[nH]1 (centres undefined) | 5.42% |
| Cn1c(Cn2c(=O)sc3ccccc32)nnc1SCC(=O)Nc1cccc(Cl)c1 | 11.1% |
| C=C1CCCC2OC(CC3=CC4/C(C)=C/CC(C)CC(/C=C(\C)C(O)C5CC(O)C(O)C(CCC(O)/C=C/C(C)=C/CCC6=NCCC(C3)C64C)O5)OC(=O)CC3OC(C(O)C1)C(O)C3O)CC(O)C2O (centres undefined) | 5.17% |
| O=C1C=C(O)c2cccc(O)c2C1=O | 9.84% |

| Compound | inhibition |
| --- | --- |
| COc1ccc(-c2cn3c(C)c(C(=O)Nc4ccncc4)sc3n2)cc1 | 9.74% |
| CCOC(=O)c1ccc(NC(=O)COc2cc(=O)n(CC)c3ccccc23)cc1 | 4.17% |
| CCc1ccccc1NC(=O)c1cc(S(=O)(=O)N2CCc3ccccc32)cn1C | 5.06% |
| Cc1ccc(S(=O)(=O)NCc2ccc3[nH]c(C)cc3c2)cc1 | 3.57% |
| CC(=O)NCCn1c(C)cc2ccccc21 | 0% |
| O=c1c2nnn(-c3ccccc3)c2ncn1C/C=C/c1ccccc1 | 6.96% |
| Cc1ccc(Cl)cc1N1CCN(C(=O)COc2ccc(S(=O)(=O)NC(C)C)cc2)CC1 | 7.28% |
| c1ccc(Nc2nc3ccccc3n3nnnc23)cc1 | 1.79% |
| CC1C(=O)Nc2ccc(S(=O)(=O)N3CCN(c4cccc(Cl)c4)CC3)cc2NC1=O (centres undefined) | 7.02% |
| COc1ccc(-c2nc(C(=O)NCCCN3CCOCC3)cc3c2[nH]c2ccccc23)cc1OC | 1.72% |
| Cc1ccc(S(=O)(=O)Nc2ccccc2C(=O)Nc2sccc2C(=O)NN(C)C)cc1 | 7.69% |
| COc1c2c(c(C)c3c1C(=O)OC3)O[C@@]1(C)CC[C@@]3(O)C(C)(C)OC(=O)CC[C@]3(C)[C@H]1C2 | -1.82% |
| O=C(Cn1cnc2c(nnn2Cc2ccccc2)c1=O)NCc1ccco1 | 2.73% |
| Cn1c(=O)c2c(SCc3ccccn3)nc(CC(C)(C)C)nc2n(C)c1=O | 4.58% |
| CC(=O)Nc1cccc(NS(=O)(=O)c2cn(C)c(=O)n(C)c2=O)c1 | 3.85% |
| O=C1C=C(O)c2c(O)cc(O)c(O)c2C1=O | 93.1% (active) |
| COCCNC(=O)CS(=O)Cc1nc(-c2ccc(Cl)cc2)oc1C (centres undefined) | -2.73% |
| COC(=O)C1=C(C)n2cnnc2NC1c1ccc(Cl)cc1 (centres undefined) | 15% |
| CC(C)[C@H](NC(=O)[C@@H]1Cc2c([nH]c3ccccc23)C2c3ccccc3C(=O)N21)C(=O)N1CCC[C@H]1C(=O)O (some centres undefined) | 5.17% |
